Whole data set: some 81,000 sequences, median “one-hybrid fitness for binding parS DNA” near -0.17, cut for the highest 2% near 0.51. This is one part of a sample in which the highest values are shown more often than they occur.
B1: Caulobacter ParB omega fusion; a variant is named by its letters at X, in order, B8GW30 (parent)
chain: MESVVVGEPGMSEGRRGLGRGLSALLGEVDAAPAQAPGEQLGGSREAPIEILQRNPDQPRRTFREEDLEDLSNSIREKGVLQPILVRPSPDTAGEYQIVAGERAWRAAQRAGLKTVPIMVRELDDLAVLEIGIIENVQRADLNVLEEALSYKVLMEKFERTQENIAQTIGKSXSHVANXMRLLXLPDEVQSYLVSGELTAXHARAIAAAADPVALAKQIIEGGLSVRETEALARKAPNLSAGKSKGGRPPRVKDTDTQALESDLSSVLGLDVSIDHRGSTGTLTITYATLEQLDDLCNRLTRGI

Variants of: B1
Test: one-hybrid fitness for binding parS DNA (scaled: cognate 1, non-cognate 0); higher = stronger binding
Settings: with parS DNA site
Method in brief: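 In E. coli USO, a HIS3 reporter with its site placed 19 bp from the promoter was used to select Caulobacter ParB variants randomised at four specificity codons. Growth lasted 48 hours at 37°C on histidine-free M9 containing 0.1 mM IPTG and 5 mM 3-AT. Fitness was taken as the log change in variant-to-wild-type read ratio from Illumina sequencing of pre- and post-selection plasmids, rescaled between the non-cognate and cognate sites.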

Variant	one-hybrid fitness for binding parS DNA
LRIP	≤ 0.2
LILQ	≤ 0.2
ENVC	≤ 0.2
PHDG	≤ 0.2
NQKT	≤ 0.2
QLHL	≤ 0.2
SRVM	≤ 0.2
CYAS	≤ 0.2
LQFE	≤ 0.2
IFWT	0.24
YSKG	≤ 0.2
TVTW	≤ 0.2
LNPP	≤ 0.2
GYPI	≤ 0.2
RLFR	≤ 0.2
RLFQ	≤ 0.2
RLFT	0.838
RLAT	0.938
RLAQ	≤ 0.2
RLAK	≤ 0.2
SNGD	≤ 0.2
SLHC	≤ 0.2
QQSF	≤ 0.2
CLAL	≤ 0.2

Variant	one-hybrid fitness for binding parS DNA
LSRM	≤ 0.2
SMQP	≤ 0.2
RRSP	≤ 0.2
RRSS	0.653
RRSH	≤ 0.2
RRSR	≤ 0.2
RRSN	0.695
RRSD	≤ 0.2
EKER	≤ 0.2
TCNL	≤ 0.2
QSVW	≤ 0.2
TGSG	≤ 0.2
MLIG	≤ 0.2
TASY	≤ 0.2
GFDT	≤ 0.2
RCST	0.923
RDST	≤ 0.2
RPST	≤ 0.2
RSST	0.883
RSSM	0.327
REST	≤ 0.2
PKQP	≤ 0.2
RNAS	0.914
RNFN	0.256

Variant	one-hybrid fitness for binding parS DNA
RNAH	≤ 0.2
RNFD	≤ 0.2
RNAD	≤ 0.2
RNFS	0.719
KHDT	≤ 0.2
WNNG	≤ 0.2
RVAF	0.259
RVFY	0.464
RVAT	0.916
RVFT	0.917
RVFM	0.363
RVAR	≤ 0.2
SPGM	≤ 0.2
RMRD	≤ 0.2
RMSC	0.956
RMYK	≤ 0.2
RMCF	0.217
RMCC	0.985
RMYC	1.01
RMCR	≤ 0.2
RMRC	0.867
RMRH	0.261
RMSN	0.449
RMSP	0.204

Variant	one-hybrid fitness for binding parS DNA
RMYF	0.289
LSPY	≤ 0.2
LVGR	≤ 0.2
GTAK	≤ 0.2
ELGD	≤ 0.2
QSMI	≤ 0.2
EQMT	≤ 0.2
IWTC	≤ 0.2
GPTP	≤ 0.2
PHIN	≤ 0.2
LTQT	≤ 0.2
RDMK	≤ 0.2
TFCT	≤ 0.2
RMLR	≤ 0.2
RMLL	≤ 0.2
RMLC	0.983
THQL	≤ 0.2
RMRA	0.765
RMYA	0.651
DMYA	≤ 0.2
NMRA	≤ 0.2
RMEA	0.495
QQDP	≤ 0.2
GWES	≤ 0.2

Variant	one-hybrid fitness for binding parS DNA
RDIG	≤ 0.2
RCIG	0.955
RSPG	0.507
REIG	≤ 0.2
RSIG	0.822
RPIG	≤ 0.2
PLWA	≤ 0.2
FGAE	≤ 0.2
KGTY	≤ 0.2
VTTC	≤ 0.2
MCDS	≤ 0.2
TPPY	≤ 0.2
HNSC	≤ 0.2
RMYR	0.225
RMGG	0.993
RMHM	0.374
RMDN	0.375
RMHG	1.01
RMHF	0.269
RMGH	≤ 0.2
RMYQ	0.205
RMYG	1.03
RMDG	0.917
RMDH	≤ 0.2

Variant	one-hybrid fitness for binding parS DNA
RMGN	0.453
SGDY	≤ 0.2
SKDT	≤ 0.2
VGNC	≤ 0.2
RNAF	≤ 0.2
FYKS	≤ 0.2
RLMI	≤ 0.2
SYAC	≤ 0.2
QDNF	≤ 0.2
CRIC	≤ 0.2
DYAR	≤ 0.2
QGFS	≤ 0.2
TIDG	≤ 0.2
QNGG	≤ 0.2
NVIK	≤ 0.2
RMNR	≤ 0.2
RMNG	0.999
RMRG	0.962
RMRL	≤ 0.2
RMNM	0.351
RMRF	0.368
PVDG	≤ 0.2
TFGE	≤ 0.2
DQLH	≤ 0.2

Variant	one-hybrid fitness for binding parS DNA
HHQA	≤ 0.2
RSVP	≤ 0.2
RPVS	≤ 0.2
RCVH	≤ 0.2
RSVN	0.342
RSVS	0.946
RCVS	1.02
RDPY	≤ 0.2
NTKG	≤ 0.2
RMDM	0.302
RMNN	0.467
RMDC	0.889
RMDK	≤ 0.2
RMNC	0.969
RMNE	≤ 0.2
KILI	≤ 0.2
PNVW	≤ 0.2
STNR	≤ 0.2
QRCN	≤ 0.2
RTKK	≤ 0.2
RTVC	0.929
RTKC	0.813
RTVR	≤ 0.2
DTKC	≤ 0.2

Variant	one-hybrid fitness for binding parS DNA
TIRR	≤ 0.2
RNYV	≤ 0.2
LASP	≤ 0.2
DNAR	≤ 0.2
QMYE	≤ 0.2
RIFA	0.529
RIAA	0.62
NIAA	≤ 0.2
DIAA	≤ 0.2
PPGC	≤ 0.2
WPHF	≤ 0.2
EGPL	≤ 0.2
RVDN	0.371
RVNS	0.915
RVND	≤ 0.2
RVNN	0.416
RVDP	≤ 0.2
RVDS	0.974
NYLV	≤ 0.2
NSCK	≤ 0.2
IGDM	≤ 0.2
LLDM	≤ 0.2
NKNA	≤ 0.2
RKDA	0.536

Variant	one-hybrid fitness for binding parS DNA
RKNA	0.834
TAPI	≤ 0.2
IGRG	≤ 0.2
CPMT	≤ 0.2
RIKY	0.747
RPKY	≤ 0.2
RLKY	0.704
RLVY	0.465
RIVY	0.469
RKKY	0.492
RTVY	0.443
RCKY	0.716
RTKY	0.89
QPIK	≤ 0.2
KIKS	≤ 0.2
KKAL	≤ 0.2
YKKT	≤ 0.2
ALMT	≤ 0.2
EPHL	≤ 0.2
FFHG	≤ 0.2
FQRT	≤ 0.2
GLWL	≤ 0.2
GYNP	≤ 0.2
PKHV	≤ 0.2

Variant	one-hybrid fitness for binding parS DNA
LGGC	≤ 0.2
RFKY	0.569
RHKY	0.518
RRKY	0.856
RDKY	≤ 0.2
RSKY	0.609
RHVY	0.354
RFVY	0.301
RSVY	0.37
RHYY	0.438
RRVY	0.247
SFKY	≤ 0.2
QMIF	≤ 0.2
VKTF	≤ 0.2
YLRV	≤ 0.2
VMPR	≤ 0.2
CRLW	≤ 0.2
GEYT	≤ 0.2
RMKY	0.782
RMVY	0.438
RAVY	0.412
RAKY	0.644
RAPY	≤ 0.2
KEPT	≤ 0.2

Variant	one-hybrid fitness for binding parS DNA
QTVF	≤ 0.2
RIVP	≤ 0.2
RIVS	1.01
RIKS	0.822
RIKD	≤ 0.2
RIVD	≤ 0.2
RIKP	≤ 0.2
NSRE	≤ 0.2
AKIQ	≤ 0.2
TIGL	≤ 0.2
RCGS	0.945
RAGN	0.448
RMGD	≤ 0.2
RAGD	≤ 0.2
RCGP	≤ 0.2
RMGP	0.235
RFGH	0.245
RPGS	≤ 0.2
RMGS	0.988
RFGN	0.435
RAGS	0.989
RFGS	0.969
SGNV	≤ 0.2
PNMM	≤ 0.2

Variant	one-hybrid fitness for binding parS DNA
SVIY	≤ 0.2
CGSR	≤ 0.2
AIHE	≤ 0.2
NKPL	≤ 0.2
WVGM	≤ 0.2
CMEW	≤ 0.2
NDFI	≤ 0.2
KPTT	≤ 0.2
WGPD	≤ 0.2
RHGD	≤ 0.2
RTGS	0.92
RKGD	≤ 0.2
RKGN	0.429
RHGN	0.363
RIGS	0.959
RIGN	0.477
RTGN	0.44
RTGD	≤ 0.2
RHGS	0.888
RIGP	≤ 0.2
RKGS	0.833
NELG	≤ 0.2
VCTS	≤ 0.2
QDQT	≤ 0.2

Variant	one-hybrid fitness for binding parS DNA
APQI	≤ 0.2
TGHY	≤ 0.2
LTYE	≤ 0.2
FDTS	≤ 0.2
VQYL	≤ 0.2
GTNP	≤ 0.2
RSGN	0.46
RIGY	0.51
RCGY	0.43
RSGD	≤ 0.2
RSGS	0.983
LCDD	≤ 0.2
TNCY	≤ 0.2
FSDT	≤ 0.2
KCRM	≤ 0.2
RMPR	≤ 0.2
RMIT	0.752
RMPH	≤ 0.2
RMIK	≤ 0.2
RMIQ	≤ 0.2
RMPT	0.625

Reference: a collection of fitness landscapes (doi:10.1016/j.celrep.2020.107928)
